This is a sample that favours compounds with a hit; in the whole collection about 7.3% have one here.
AmpC detergent – AmpC beta-lactamase inhibition with detergent present; P00811; AmpC hydrolysis of nitrocefin, absorbance 480 nm, 0.01% Triton; Potency, µM (titrated, usually from 114 µM), usual class: inhibitors; 370,000 compounds, 0.041% hits; AID 485294; further: nearly all actives have a fitted effect of over 25% in size
Target sequence (P00811 whole entry, looked up): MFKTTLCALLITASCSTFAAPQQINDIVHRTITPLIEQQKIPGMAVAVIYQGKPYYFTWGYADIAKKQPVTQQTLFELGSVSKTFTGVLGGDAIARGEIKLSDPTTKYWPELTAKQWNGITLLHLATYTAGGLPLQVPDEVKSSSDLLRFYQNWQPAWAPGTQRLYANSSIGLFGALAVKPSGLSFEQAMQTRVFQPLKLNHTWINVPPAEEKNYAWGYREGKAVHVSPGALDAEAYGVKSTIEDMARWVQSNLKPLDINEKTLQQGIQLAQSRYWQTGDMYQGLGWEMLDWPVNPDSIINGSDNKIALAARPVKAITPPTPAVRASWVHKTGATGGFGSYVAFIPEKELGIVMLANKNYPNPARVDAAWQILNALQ
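AmpC (5.3 nM in the dispensed reagent) in 20 mM phosphate pH 7.0 with 0.01% (detergent screen) or 0.0001% Triton X-100 was preincubated with compounds for 15 min at room temperature. Nitrocefin was then added from an 800 uM solution, and hydrolysis was followed at 480 nm.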
AmpC no deterg – inhibitors of E. coli AmpC beta-lactamase without detergent | P00811 | AmpC nitrocefin hydrolysis, absorbance 480 nm, 0.0001% Triton | Potency, µM (series often up to 57.1 µM), actives largely listed as inhibitors | 330,000 compounds, 0.52% hits; further: nearly all actives have a fitted effect of over 20% in size
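AmpC (5.3 nM in the dispensed reagent) in 20 mM phosphate pH 7.0 with 0.01% (detergent screen) or 0.0001% Triton X-100 was preincubated with compounds for 15 min at room temperature. Nitrocefin was then added from an 800 uM solution, and hydrolysis was followed at 480 nm.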
HCV inhibitor – blocks hepatitis C virus. AID 651820. 340,000 compounds, 3.4% hits. Potency, µM (titrated, usually from 41.8 µM), actives largely listed as inhibitors. Huh7.5.1 HCVcc-Cre infection, luciferase reporter, 44 h
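Compounds are dispensed onto cells plated 4 h earlier at 1,000 per well, with HCVcc-Cre virus (about 0.5 moi) added next. Following 44 h of culture, luminescent signal is measured for 15 sec after 15 min with substrate at room temperature.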
HCMV inh – blocks human cytomegalovirus replication; HFF cells, HCMV-luciferase reporter, 72 h; active compounds read low; activity change, negative = inhibition, % at 57.5 µM; 410,000 compounds, 4.5% hits; in the data active means activity change below about -60%; inconclusive means no clear call, values can overlap the other calls; inactive means above about -39%
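HFF cells seeded 16 h at 37C, treated with compounds, infected with luciferase-reporter HCMV at MOI 1 PFU/cell; luciferase read at 72 h post infection, normalized to buffer-only and Salinomycin controls.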
FMDV antiviral – antivirals against foot and mouth disease virus; FMDV antiviral cell-based qHTS; Potency, µM (top dose mostly 57.9 µM), usual class: inhibitors; 410,000 compounds, 1.2% hits; AID 1159524; calls by dose curve; tested in HEK293T cells; further: read-out not given here; nearly all actives have a fitted effect of over 45% in size
Of the large screens only hits and unclear results are named; the others gave an inactive call; ! = not confirmed by another sample. Unless noted, the call rests on the fitted dose curve; in most records, active means well fitted curve in the direction sought with a large enough effect; inconclusive means small, poorly fitted or top-dose-only effect, or another doubt; inactive means no such curve, though single readings can be large; an effect the other way counts as inactive or inconclusive.

Cc1oc(-c2ccc(Cl)cc2)nc1CN1CCCC(C(=O)NCCCN2CCOCC2)C1 (stereo not drawn)	HCV inhibitor 6.3µM, HCMV inh inconclusive
COc1ccc(CNC(=O)CN2C(=O)COc3ccccc32)c(OC)c1	none (no result: AmpC no deterg, HCV inhibitor)
CCC1(C2=CCCCC2)C(=O)NC(=O)N=C1N (stereo not drawn)	none (no result: AmpC detergent, AmpC no deterg)
Cc1ccc(NC(=S)N=Nc2c(O)n(C)c3ccc(S(=O)(=O)N4CCOCC4)cc23)cc1	HCV inhibitor inconclusive, HCMV inh -77.3
COCC1CCCN(Cc2ccc3c(c2)CN(C(=O)c2cnn(C(C)C)c2)CCO3)C1 (stereo not drawn)	none (no result: AmpC detergent, AmpC no deterg, HCV inhibitor, HCMV inh)
CC1CCN(C(=O)c2cc(-c3ccc(Br)cc3)on2)CC1	none (no result: AmpC no deterg, HCV inhibitor)
Cc1ccc(C)c(N2CCN(C(=O)CCc3nnc4n(CC(C)C)c(=O)c5ccccc5n34)CC2)c1	none (no result: AmpC no deterg, HCV inhibitor)
O=C(NCc1ccccc1)C(=O)Nc1cccc(C(=O)O)c1	FMDV antiviral 11µM
CN(C(=O)COC(=O)c1ccc2ccccc2n1)C1CCS(=O)(=O)C1 (stereo not drawn)	none
CC(=O)Nc1sc(N/N=C/c2ccc(O)cc2)nc1-c1ccc(C)cc1	HCV inhibitor inconclusive
C[N+](C)(C)CCOC(=O)CCC(=O)OCC[N+](C)(C)C	HCMV inh -77! (no result: AmpC detergent, AmpC no deterg)
Nc1ncnc2c1ncn2C1OC(COP(=O)(O)O)C(O)C1O (stereo not drawn)	AmpC detergent inconclusive
O=C(COC(=O)c1ccco1)NC12CC3CC(CC(C3)C1)C2	none (no result: AmpC detergent)
O=C(Nc1ccc2nccnc2c1)Nc1ccccc1Cl	none
CN(c1ccccc1)S(=O)(=O)c1ccc(C(=O)N2CCN(c3ccccc3F)CC2)cc1	HCV inhibitor inconclusive (no result: AmpC detergent)
CCn1cc(C(=O)NCCc2ccc(Cl)cc2)c(=O)c2cc(S(=O)(=O)N(C)C3CCCCC3)ccc21	none (no result: AmpC no deterg, HCV inhibitor)
COc1cc(OC)cc(C(=O)Nc2ccc(-n3cnnn3)c(C)c2)c1	AmpC detergent inconclusive, HCV inhibitor 7.1µM (no result: FMDV antiviral)
CC(C)(C)N(Cc1ccccc1)C(=O)CSc1ncn[nH]1	none
CC(C)(C)NC(=O)CSc1nc2ccc(NC(=O)CSc3nnnn3Cc3ccccc3)cc2s1	HCV inhibitor 2µM, HCMV inh -77, FMDV antiviral 14µM
COc1ccc(CCNC(=O)/C=C/c2ccc3ccccc3n2)cc1OC	HCV inhibitor inconclusive, HCMV inh -100, FMDV antiviral 28µM
Cc1cccc(NC(=O)N2CCC(CN3CCOCC3)CC2)c1C	none (no result: AmpC no deterg, HCV inhibitor)
CC(NC(=S)Nc1ccccc1OC(F)F)C(C)(C)C (stereo not drawn)	HCMV inh -65
O=C(COC(=O)c1ccc(O)cc1)Nc1ccccc1	none
O=S1(=O)N(Cc2ccccc2)CCCN1Cc1ccc(F)cc1Cl	HCMV inh active (no result: AmpC no deterg, HCV inhibitor)
O=S(=O)(c1ccc(F)cc1)c1nc(-c2ccco2)oc1Nc1ccc(F)cc1	AmpC detergent inconclusive, HCV inhibitor inconclusive, HCMV inh -73.6
Cc1ccc2nc(NC(=O)c3ccc(S(=O)(=O)N4CCC(C)CC4)cc3)sc2c1	none (no result: AmpC no deterg, HCV inhibitor)
O=C(N[C@H]1CC[C@@]23CCCN2C(=O)CCC[C@H]3[C@H]1Cc1ccccc1)C(c1ccccc1)c1ccccc1	none (no result: AmpC detergent, AmpC no deterg, HCV inhibitor, FMDV antiviral)
CCOC(=O)c1cccc(NC(=O)Nc2ccc(OCC)cc2)c1	AmpC detergent inconclusive, HCV inhibitor inconclusive
COCCCNC(=O)c1cc(Sc2ccc(F)cc2)nc2ccccc12	HCV inhibitor inconclusive, HCMV inh -61
Cc1ccc(CN(C)C(=O)CN2C(=O)NC3(CCCc4ccccc43)C2=O)c(C)c1 (stereo not drawn)	HCV inhibitor 10µM
CC1CCN(C(=O)c2ccc(NS(=O)(=O)c3ccccc3)cc2)CC1	none
O=C(/C(=C\c1ccccc1)c1nc2ccccc2[nH]1)c1ccc(Cl)cc1	HCV inhibitor inconclusive, HCMV inh -87, FMDV antiviral inconclusive
COc1ccc(-c2noc(CCC(=O)N(C)c3cc(Cl)ccc3OC)n2)cc1	none (no result: AmpC no deterg, HCV inhibitor)
Cn1nnnc1SCC(=O)N1c2ccccc2Sc2ccc(Cl)cc21	AmpC no deterg 1.3µM, HCV inhibitor inconclusive, FMDV antiviral inconclusive
C=CCNC(=O)CC(=O)N/N=C/c1ccc(C(=O)OC)cc1	AmpC no deterg inconclusive, HCMV inh -67
O=C(O)c1cccc(N/N=C/c2ccc(OC(F)(F)F)cc2)c1	FMDV antiviral 25.1µM
COc1ccc(NS(=O)(=O)c2ccc(C(=O)N3CCC(C)CC3)cc2)cc1	HCV inhibitor inconclusive, HCMV inh -66 (no result: AmpC detergent)
CN(C)CC(=O)N1c2ccccc2Sc2ccc(Cl)cc21	HCV inhibitor inconclusive, HCMV inh -64
O=C(Nc1cccc(N2CCC(NCc3cnn(-c4ccccc4)n3)CC2)c1)c1cccnc1	none (no result: AmpC detergent, AmpC no deterg, HCV inhibitor, HCMV inh)
CCOc1cc(CNCCSc2nnnn2-c2ccccc2)ccc1OC	FMDV antiviral inconclusive (no result: AmpC no deterg, HCV inhibitor)
Cc1ccc(C)c(NC(=O)CCOc2ccccc2)c1	HCMV inh -67!
N#Cc1cccc2cccc(S(=O)(=O)N3CCOCC3)c12	none
CCOc1ccc(C(=O)Nc2ccccc2N2CCCC2)cc1	AmpC detergent inconclusive, HCV inhibitor inconclusive, HCMV inh -76
CC1CCC2(CC1)NC(=O)N(NC(=O)c1ccc(OC(C)C)cc1)C2=O (stereo not drawn)	none
CN(C)S(=O)(=O)c1cccc(NC(=O)c2ccc3c(c2)OCCO3)c1	HCV inhibitor inconclusive
COc1cccc(NC(=S)N(CCCN2CCC(C)CC2)Cc2cccs2)c1	HCV inhibitor inconclusive
Cn1nccc1NC(=O)Nc1cccc(Cl)c1	none
N#Cc1cc2cc3c(cc2nc1SCC(=O)N1CCOCC1)OCCO3	HCMV inh -61, FMDV antiviral inconclusive
CCC(C(=O)OCC(=O)C1(O)CCC2C3CCC4=CC(=O)CCC4(C)C3C(O)CC21C)C(C)C (stereo not drawn)	HCV inhibitor inconclusive, FMDV antiviral 20µM (no result: AmpC detergent, AmpC no deterg)
CNC(=O)c1cccnc1Nc1cccc(C(F)(F)F)c1	HCV inhibitor 10µM
COc1ccc(C(=O)NC(=C(Cl)Cl)S(=O)(=O)c2ccc(C)cc2)cc1	none
CCOc1cccc(OCCCn2c(-c3ccc(Br)cc3)nc3ccccc3c2=O)c1	none (no result: AmpC no deterg, HCV inhibitor)
CC1CCN(C(=O)c2ccc(CNS(=O)(=O)c3ccc(C(C)(C)C)cc3)cc2)CC1	HCV inhibitor 22µM (no result: AmpC detergent)
CCOC(=O)/C(C)=C1\NC(C)(C)Cc2ccccc21	AmpC detergent 25µM, AmpC no deterg inconclusive
CCC[C@H]1[C@@H](NS(=O)(=O)c2ccc(C(F)(F)F)cc2)CC[C@@]23CCCN2C(=O)CCC[C@@H]13	none (no result: AmpC detergent, AmpC no deterg, HCV inhibitor, FMDV antiviral)
c1ccc(-c2nc3ccccc3n2C(c2ccccc2)c2nc3ccccc3[nH]2)cc1 (stereo not drawn)	none (no result: AmpC detergent, AmpC no deterg, HCV inhibitor)
